Molecules are shown by their SMILES. Out of some 65,000 compounds screened, about 450 (0.69%) were called active.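 The calls were made as follows: active = HER2 level under 5% of the carrier-only control; inconclusive = no clear call, values can overlap the other calls; inactive = the rest.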 Shown is part of a subset that was picked to be rich in actives.

Receptor tyrosine-protein kinase erbB-2 (Homo sapiens), sequence (P04626 whole entry, looked up): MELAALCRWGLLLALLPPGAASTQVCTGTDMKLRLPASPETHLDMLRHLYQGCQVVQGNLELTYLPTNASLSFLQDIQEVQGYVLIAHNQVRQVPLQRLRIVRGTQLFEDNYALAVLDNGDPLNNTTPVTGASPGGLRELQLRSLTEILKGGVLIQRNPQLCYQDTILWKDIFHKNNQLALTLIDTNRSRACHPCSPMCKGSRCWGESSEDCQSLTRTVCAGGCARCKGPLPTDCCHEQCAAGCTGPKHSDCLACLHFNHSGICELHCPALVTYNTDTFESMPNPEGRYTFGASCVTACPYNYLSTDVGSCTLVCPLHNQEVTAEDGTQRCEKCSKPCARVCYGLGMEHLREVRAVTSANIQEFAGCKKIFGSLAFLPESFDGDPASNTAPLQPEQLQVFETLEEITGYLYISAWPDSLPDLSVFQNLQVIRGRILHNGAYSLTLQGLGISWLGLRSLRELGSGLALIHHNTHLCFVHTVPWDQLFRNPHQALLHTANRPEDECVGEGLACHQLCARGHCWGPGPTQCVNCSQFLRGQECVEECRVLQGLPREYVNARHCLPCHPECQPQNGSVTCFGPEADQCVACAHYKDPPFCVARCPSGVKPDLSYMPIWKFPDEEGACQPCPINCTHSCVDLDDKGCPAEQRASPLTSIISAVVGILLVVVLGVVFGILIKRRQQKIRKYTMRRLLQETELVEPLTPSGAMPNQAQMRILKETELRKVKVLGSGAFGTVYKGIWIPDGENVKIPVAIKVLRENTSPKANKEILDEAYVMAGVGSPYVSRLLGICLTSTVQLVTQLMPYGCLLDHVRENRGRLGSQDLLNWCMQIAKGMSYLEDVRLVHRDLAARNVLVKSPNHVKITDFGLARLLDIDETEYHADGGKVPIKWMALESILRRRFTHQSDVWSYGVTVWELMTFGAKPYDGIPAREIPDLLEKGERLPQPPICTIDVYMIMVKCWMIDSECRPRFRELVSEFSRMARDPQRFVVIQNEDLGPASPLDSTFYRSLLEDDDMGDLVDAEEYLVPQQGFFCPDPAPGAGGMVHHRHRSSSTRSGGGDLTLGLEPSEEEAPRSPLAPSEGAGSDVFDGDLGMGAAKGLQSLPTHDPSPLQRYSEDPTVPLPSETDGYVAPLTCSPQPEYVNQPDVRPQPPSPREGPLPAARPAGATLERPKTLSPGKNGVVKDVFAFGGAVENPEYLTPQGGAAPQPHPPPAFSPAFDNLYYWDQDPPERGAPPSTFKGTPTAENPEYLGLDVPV

The test has as its target Receptor tyrosine-protein kinase erbB-2 (Homo sapiens) (UniProt P04626). The test is described as follows: reducers of endogenous HER2 protein levels – SKBR-3 cells, AlphaScreen, 66K library, primary screen (AID 645).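 Also: 100% = DMSO carrier and 0% = 500 nM PU-H71 HSP90 inhibitor; lower value means stronger loss of Her2 protein.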 The following applies: SKBR-3 HER2 protein level, 18-24 h, at 10 µM, active compounds read low. (In general: In Alpha technology, singlet oxygen from a donor bead excites a nearby acceptor bead.)
As for `Cc1ccc2c(CSc3nncs3)cc(=O)oc2c1`, the HER2 level % of control is 149% (inactive).
As for `CN(C)c1nc2n(c(=O)n1)CCO2`, the figure is 93.2% (inactive).
As for `O=C(c1ccc2c(c1)N(Cc1ccc(F)cc1)C(=O)CS2)N1CCOCC1`, the figure is 98.6% (inactive); as for `CCCC1C(c2ccccc2)C(C#N)(C#N)C2(C#N)CC1(N)NC2=O` (centres undefined), -19.3% (active); as for `Cn1c(-c2ccc(F)cc2)cnc1SCC(=O)NCc1ccco1`, 85.8% (inactive).
With `COC(=O)Nc1c(C)n(C)n(-c2ccccc2)c1=O` the figure was 89.1% (inactive); with `Brc1ccc(OCCn2ccnc2)cc1`, 109% (inactive); with `COc1ccc(N2CCN(CCNC(=O)c3nnc(Cc4c(F)cccc4Cl)o3)CC2)cc1`, 103% (inactive).
As to `Cc1nc2ccc(S(=O)(=O)NCC(=O)O)cc2s1`, the HER2 level % of control was 73.5% (inactive).
With `COc1ccc(CC(=O)Nc2ccc(-c3nnc(-c4ccccc4)o3)cc2)cc1` the figure was 87.4% (inactive).
Regarding `Cc1c(CN2CCC(C)CC2)c(=O)n(-c2ccccc2)n1C`, the HER2 level % of control is 107% (inactive).
With `COc1ccc(C(=O)N2CCC(C(=O)Nc3cccc(C)c3)CC2)cc1OC` the figure was 97.1% (inactive); with `Cc1nnc(NC2=NCCCCC2)o1`, 106% (inactive); with `C=CCn1c(N)c(C(=O)OCC(C)C)c2nc3ccccc3nc21`, 86% (inactive).
With `CS(=O)(=O)c1ccc2nc(NC(=O)C3CCCCC3)sc2c1` the figure was 45.1% (inactive).
With `C=C(C)COc1ccc(-c2n[nH]c(C)c2-c2ccccc2OC)c(O)c1` the figure was -9.89% (active).
Consider `Cn1c2c(c(=O)n(C)c1=O)C1c3ccccc3OCC1C(C)(C)O2` (centres undefined), for which the HER2 level % of control was 99.2% (inactive).
In the case of `COc1cc(C2C(C(=O)Nc3ccccc3OC)=C(C)Nc3ncnn32)ccc1O` (centres undefined), the HER2 level % of control is 106% (inactive).
Regarding `CCCc1nc(SCC(=O)Nc2ccccc2OC)c2c(=O)n(C)c(=O)n(C)c2n1`, the HER2 level % of control is 31% (inactive).
As for `CSc1cccc(NC(=O)CSc2ccccc2)c1`, the figure is 95.7% (inactive).
For `CC1(C)CC(=O)NC=C(c2ccccc2)C1`, the HER2 level % of control was -32.3% (active).
For the compound `COC(=O)CN(c1nc(C)c(Cl)c(OC)n1)S(=O)(=O)c1ccc(C)cc1`, the HER2 level % of control was 103% (inactive).
`CCC(c1nnnn1Cc1ccco1)N(Cc1cc2cc(OC)ccc2[nH]c1=O)C1CCCCC1` (centres undefined): the HER2 level % of control was 1.98% (active).
With `CC(C)C[C@H](NC(=O)[C@@H]1O[C@H]1C(=O)O)C(=O)NCCCCN=C(N)N` the figure was 100% (inactive).

For the origin of these results see PubChem BioAssay AID645 (SRMLSC, 2007).
